Shown are actives, neighbours in structure and some others; about 1.7% of the full set was active somewhere.
3CLpro inhibitor – SARS-CoV 3CLpro protease inhibition; P0C6X7; recombinant SARS-CoV 3CLpro, quenched FRET peptide cleavage; inhibition, % at 6 µM; 0.14% of 290,000 active; in the data active = inhibition above about 12%
BJeLR lethal – BJeLR cell viability loss; BJeLR (HRASV12) viability, CellTiter-Glo ATP luminescence, 48 h; inhibition, % (no concentration beside the values); 0.17% of 300,000 active; in the data active = inhibition above about 50%
VHR inh abs – DUSP3 (human) phosphatase inhibition; 0.52% of 290,000 active; inhibition, % at 13.3 µM; P51452; recombinant VHR phosphatase, pNPP absorbance; AID 1654; in the data active = inhibition above about 50%
Target sequence (P51452 whole entry, looked up): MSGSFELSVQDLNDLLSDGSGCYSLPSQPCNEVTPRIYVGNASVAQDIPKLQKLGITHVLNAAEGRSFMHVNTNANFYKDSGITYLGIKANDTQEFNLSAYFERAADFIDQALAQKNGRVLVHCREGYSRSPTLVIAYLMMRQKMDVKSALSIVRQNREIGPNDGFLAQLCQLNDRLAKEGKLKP
BH1578 lux ind – induces V. cholerae light production without autoinducers; activation, % at 18.7 µM; V. cholerae BH1578 lux reporter, luminescence, 6 h; 0.16% of 350,000 active; AID 588436; in the data active = activation mostly above about 9.7%, no sharp cut-off
PfHsp40 yeast – restores yeast growth despite PfHsp40 toxicity; AID 504582; growth rescue, % at 12.5 µM; S. cerevisiae expressing PfHsp40, growth rescue, ATP luminescence; 0.68% of 340,000 active; in the data active = growth rescue above about 28%, passing the limit was not always enough;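 note: yeast W303a lacking pdr1 and pdr3 grown in galactose medium; growth measured after three days at 30 °C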
MazF activator – increases E. coli MazEF RNase cleavage of RNA. 0.32% of 350,000 active. activation, % at 20 µM. AID 504720. FAM/BHQ RNA-DNA oligo cleavage fluorescence, 5 h; in the data active = activation above about 50%
Target sequence (P0AE70 whole entry, looked up): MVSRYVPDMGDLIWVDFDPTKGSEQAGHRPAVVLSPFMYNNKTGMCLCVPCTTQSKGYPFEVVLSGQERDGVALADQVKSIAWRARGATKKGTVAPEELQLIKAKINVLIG
Large screens that a line does not name were inactive.

Cc1cc(N/N=C/c2ccccc2[N+](=O)[O-])nc(-n2nc(C)cc2C)n1	PfHsp40 yeast 55
Cc1ccc(O)c(Nc2c3ccccc3nc3ccccc23)c1	VHR inh abs 52.0
Cc1cc(C)c2c(N=NN3CCCCC3)[nH]nc2n1	PfHsp40 yeast 85.7
COc1ccc(CCNC(=O)CC(C)S(=O)(=O)c2ccc3c(c2)NC(=O)CO3)cc1OC (configuration not stated)	VHR inh abs 59
CCCCCOc1ccc(Br)cc1/C(C)=N/NC1=NCCN1	BJeLR lethal 81.0
COc1ccc(Cn2c(C3CCCCC3)nc3c(c(=O)c4ccccc4n3C)c2=O)cc1	VHR inh abs 54.1 (no result: BH1578 lux ind, PfHsp40 yeast)
COC(=O)[C@@H](CC(C)C)N(Cc1ccccc1)S(=O)(=O)N(Cc1ccccc1)[C@@H](CC(C)C)C(=O)OC	none (no result: 3CLpro inhibitor, BJeLR lethal, VHR inh abs)
CN(C)c1ccc(/C=C/c2cc[n+](C)c3ccccc23)cc1	PfHsp40 yeast inconclusive (no result: BJeLR lethal)
N#CCCN(Cc1ccccc1)C(=O)CCC(=O)c1ccc(F)cc1	none (no result: 3CLpro inhibitor, BJeLR lethal, VHR inh abs, PfHsp40 yeast)
Cc1cc(NC(=O)CSc2nc3ccccc3cc2C#N)no1	MazF activator 55
c1cnc2c(c1)ccc1ncccc12	none
O=C(Nc1ccc(Oc2ccccc2)cc1)c1csc(COCCO)n1	none (no result: 3CLpro inhibitor, BJeLR lethal, VHR inh abs, PfHsp40 yeast, MazF activator)
CN1N=C(N)c2cn(C3OC(COP(=O)(O)O)C(O)C3O)c3ncnc1c23 (configuration not stated)	BH1578 lux ind 50 (no result: 3CLpro inhibitor, BJeLR lethal, VHR inh abs)
Cc1cc(C)n2nc(C(=O)N3CCCC(Nc4ccc(F)c(F)c4)C3)cc2n1 (configuration not stated)	none
O=C(NCc1ccco1)c1cc(-c2cccs2)nc2ccccc12	MazF activator active
O=C(Nc1ccccc1Cl)c1cc(C2CCCN(S(=O)(=O)c3cccs3)C2)on1 (configuration not stated)	none (no result: 3CLpro inhibitor, BJeLR lethal, VHR inh abs, PfHsp40 yeast, MazF activator)
Cc1ccc2nc(SCC(=O)Nc3ccc(C)c(Cl)c3)nc(=O)n2c1	MazF activator 74 (no result: 3CLpro inhibitor, VHR inh abs)
Cc1ccc(S(=O)(=O)N2CCC3(CC2)OCCN3S(=O)(=O)c2cccs2)cc1	none (no result: 3CLpro inhibitor, VHR inh abs)
Cc1ccc(/C=N/NC(=O)CSc2nc3ccccc3s2)o1	none
COc1cccc(OCC(=O)Nc2ccncc2)c1	none
CN(C)c1nc(SCc2ccccc2Cl)nc2c1CCCC2	PfHsp40 yeast 155
O=C(/C=C/NNC(=O)c1ccccc1)c1ccccc1	VHR inh abs 52
CN(C(=O)CN1C(=O)c2cccc(N)c2C1=O)C1CCCCC1	none (no result: 3CLpro inhibitor, BJeLR lethal, VHR inh abs)
O=C(O)c1ccccc1NS(=O)(=O)c1cccc(-n2sc3ccccc3c2=O)c1	PfHsp40 yeast 406.7
Cc1cccc(NC(=S)N/N=C/c2ccc([N+](=O)[O-])s2)c1	PfHsp40 yeast 56
CC(NC(=S)NC1CCCCC1)c1ccccc1 (configuration not stated)	none
COc1ccc(C(=O)NCCc2c[nH]c3ccccc23)cc1[N+](=O)[O-]	none
O=C(CSc1ccc(-c2ccccn2)nn1)N1CCCc2ccccc21	PfHsp40 yeast 472.8
CCCCn1c(N)c(-c2nc3ccccc3o2)c2c([N+](=O)[O-])nn(C)c(=O)c21	VHR inh abs 55
O=C(NCc1ccccc1)c1cc(C2COCCN2C(=O)OCCF)on1 (configuration not stated)	none (no result: 3CLpro inhibitor, BJeLR lethal, VHR inh abs, PfHsp40 yeast, MazF activator)
COc1ccc(C(=O)NC(=C(Cl)Cl)S(=O)(=O)c2ccc(C)cc2)cc1	none
COc1ccccc1/C=C1\SC(=S)N(CCC(=O)NNC(=O)c2ccccc2O)C1=O	PfHsp40 yeast 104.9
CN(C)S(=O)(=O)N1CCN(CC(O)COc2ccc(-c3ccccc3)cc2)CC1 (configuration not stated)	none
COc1ccc(-c2cc3nc(NCC4CCCCC4)n(C)c(=O)c3s2)cc1OC	none (no result: 3CLpro inhibitor, BJeLR lethal, VHR inh abs, PfHsp40 yeast, MazF activator)
CC(OC(=O)Cc1c(F)cccc1Cl)C(=O)NC1CCCCC1C (configuration not stated)	none (no result: 3CLpro inhibitor, BJeLR lethal, VHR inh abs)
Nc1ccc2nn(-c3ccccc3)nc2c1	none (no result: BJeLR lethal)
CN(C)c1ccc(/C=C/C=C/c2sc3ccccc3[n+]2C)cc1	BJeLR lethal 59, PfHsp40 yeast 126
Clc1cc2cccnc2c2ncccc12	PfHsp40 yeast 116 (no result: 3CLpro inhibitor, BJeLR lethal, VHR inh abs)
CCN1C(=O)/C(=C2\C=Cc3ccccc3N2CC)SC1=S	none
CS(=O)(=O)N1N=C(c2ccccc2)CC1c1ccc2c(c1)OCO2 (configuration not stated)	MazF activator 235.9
N#C/C(=C/C1=C(N2CCOCC2)C(=C/c2cccc([N+](=O)[O-])c2)/CC1)C(=O)Nc1ccccc1F	MazF activator 636.5 (no result: 3CLpro inhibitor, BJeLR lethal, VHR inh abs)
O=C1CNC(c2ccccc2)C(c2ccccc2)N1 (configuration not stated)	none (no result: 3CLpro inhibitor, BJeLR lethal, VHR inh abs, PfHsp40 yeast)
C/C(=N/NC(=O)c1nnn(-c2nonc2N)c1COc1ccccc1)c1ccc(O)cc1	none
CC(C)N1CCN(c2ccc(OCC3COC(Cn4cncn4)(c4ccc(Cl)cc4Cl)O3)cc2)CC1 (configuration not stated)	PfHsp40 yeast 226 (no result: 3CLpro inhibitor, BJeLR lethal, VHR inh abs)
COc1cnc(-c2ccccn2)nc1N(C)c1ccccc1	PfHsp40 yeast 183
COc1ccc(OC)c(NC(=O)COC(=O)[C@H](Cc2ccccc2)NC(=O)c2ccco2)c1	none (no result: 3CLpro inhibitor, BJeLR lethal, VHR inh abs)
C=CCN(c1ccccc1)S(=O)(=O)c1cccc(C(=O)Nc2nnc(SCC)s2)c1	none
Cc1oc2c(c1C(=O)O)C(=O)c1ccccc1C2=O	none
CCN(CC)CCN1C(=O)/C(=C\c2ccc(Cl)c([N+](=O)[O-])c2)SC1=Nc1ccc(OC)cc1	BJeLR lethal 88
COc1ccc(/C=N/Nc2cc(C)nc(-n3nc(C)cc3C)n2)cc1	PfHsp40 yeast 272
COC(=O)C1CCN(C2CC(=O)N(c3cc(C)cc(C)c3)C2=O)CC1 (configuration not stated)	PfHsp40 yeast 45
Nc1ncnc2c1ncn2[C@@H]1O[C@H](COP(=O)(O)O)[C@@H](O)[C@H]1O	none
Nc1ccccc1O	PfHsp40 yeast 60 (no result: 3CLpro inhibitor, BJeLR lethal, VHR inh abs)
CCN(CC)c1ccc(NC(=O)c2c(C)noc2C)cc1	none
CC(=O)NC1C(=O)N(CCN2CCOCC2)c2ccc(C)cc21 (configuration not stated)	3CLpro inhibitor 54
Cc1ccc2nc(N(CCCN(C)C)C(=O)c3ccc4ncsc4c3)sc2c1	none
CCN(CC)S(=O)(=O)c1cc(NC(=O)c2cccc(N3C(=O)CCC3=O)c2)ccc1Cl	none (no result: 3CLpro inhibitor, VHR inh abs)
COc1ccccc1-n1c(N)c(C(N)=O)sc1=S	VHR inh abs 52
CC(Oc1ccc2ccc(=O)oc2c1)C(=O)NC1CCN(Cc2ccccc2)CC1 (configuration not stated)	none
COc1cc(NC(=O)c2cc(C)on2)cc(C(=O)Nc2cccc(C(F)(F)F)c2)c1	PfHsp40 yeast 50 (no result: 3CLpro inhibitor)
Cc1ccc(C(=O)NCCc2nnc3ccc(SCC(=O)NCc4ccc(F)cc4)nn23)cc1	VHR inh abs 57
C=CCn1c(SCC(=O)N2CCOCC2)nc2sc(C)c(C)c2c1=O	VHR inh abs 51

Assay outcomes as filed in PubChem BioAssay.
